Laboratory results: PubChem BioAssay (NCI)
This is part of a sample that, as a whole, favours compounds with a hit. Of some 83,000 tested, about 20% had one in any assay.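 Growth was measured after 48 h exposure to one concentration of compound in 96-well plates. Values under 10 count as active.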 Unmarked numbers belong to inactive results. Activity calls are given as the source filed them.

What was measured:
Test in all cases: NCI-60 one-dose screen, 48 h (100 = growth as untreated, 0 = no growth, -100 = all killed)
EKVX NSCLC = details: 10 µM unless noted
SN12C renal = details: 10 µM unless noted
UO-31 renal = details: 10 µM unless noted
TK-10 renal = details: 10 µM unless noted
ACHN renal = details: 10 µM unless noted
CAKI-1 renal = details: 10 µM
A498 renal = details: 10 µM unless noted
CCRF-CEM leukemia = details: 10 µM unless noted
SK-MEL-2 melanoma = details: 10 µM unless noted
MOLT-4 leukemia = details: 10 µM unless noted

SMILES | growth (EKVX NSCLC) | growth (SN12C renal) | growth (UO-31 renal) | growth (TK-10 renal) | growth (ACHN renal) | growth (CAKI-1 renal) | growth (A498 renal) | growth (CCRF-CEM leukemia) | growth (SK-MEL-2 melanoma) | growth (MOLT-4 leukemia)
O=C1c2c(c3c4ccc(Br)cc4oc3c3[nH]c4ccccc4c23)C(=O)N1CCO | 53.7% | 34% | 25.6% | 107% | 12% | 23.6% | 52.4% | 21.7% |  | 
C/C(=C(/c1ccc(O)cc1)c1ccc(OCCN2CCCCCC2)cc1)c1ccccc1 | 59% | 57.2% | 29.4% | 92.6% | 58.7% | 39.2% | 74.6% |  |  | 
O=c1cc(-c2ccccc2)nc2sc(-c3c[nH]c4ccc(F)cc34)nn12 | 52% | 56.6% | 20.3% | 50.9% | 30% | 60.5% | 88.8% | 88.4% |  | 
c1cncc(-c2cn3nc(-c4c[nH]c5ccccc45)sc3n2)c1 | 72.5% | 61.5% | 44.6% | 94.4% | 72.3% | 51.7% | 47.9% | 54.1% |  | 
C=CCn1c(SCC(=O)Nc2cccc(C(=O)/C=C/c3ccccc3)c2)nc2ccccc2c1=O | 99.3% | 91.1% | 67.4% | 116% | 93.9% | 80.1% | 92.9% | 72.1% |  | 
C=CCn1c(SCC(=O)Nc2cccc(C(=O)/C=C/c3ccc(Br)cc3)c2)nc2ccccc2c1=O | 106% | 88.8% | 71.2% | 102% | 84.5% | 73.7% | 89.3% | 95.5% |  | 
C=C1C(=O)O[C@@H]2/C=C(/C)C3=CC(=O)[C@@](C)(C[C@H](OC(=O)/C(C)=C\C)[C@@H]12)O3 | 21.6% |  | -85.4% (active) | -18% (active) | -39.1% (active) | 6.13% (active) | 59.5% | -14.9% (active) | -28.5% (active) | 0.44% (active)
COc1ccc(-c2oc3cc(O)cc(O)c3c(=O)c2OC)cc1O | 38.7% |  | 26.2% | 52.3% | 34.1% | 14.9% | -6.41% (active) | 2.67% (active) | 13.2% | 21.4%
COc1cc(C(=O)c2cc(C(C)=O)c3c4ccccc4ccn23)cc(OC)c1OC |  | 74.4% | 43.3% | 70.3% | 71.8% | 30.2% | 34% | 48.9% | 51.5% | 34.6%
COc1ccc2c(C3=C(c4cn(C)c5ccccc45)C(=O)NC3=O)coc2c1 | 50.7% | 32.3% | 37.8% | 79.4% | 37.4% | 42% | 34.9% |  |  | 
Cc1ccccc1/C=C/c1nn2c(-c3ccoc3C)nnc2s1 | 100% | 101% | 85.4% | 95.5% | 102% | 89.8% | 89.5% |  |  | 
